We go through 8 molecules from PubChem BioAssay (NCI).

Some test systems named below: NCI-H23 lung; NCI-H226 lung; NCI-H322M lung; NCI-H460 lung; HOP-92 NSCLC; NCI-H522 lung; A549/ATCC NSCLC; 786-0 renal; COLO 205 colon; DU-145 prostate; K-562 leukemia; MALME-3M melanoma; MDA-MB-231 breast; RXF 393 renal; SF-268 CNS; SF-295 CNS; SF-539 CNS; UACC-257 melanoma; M14 melanoma; HOP-62 NSCLC.
Holding throughout (test): NCI-60 one-dose screen, 48 h (100 = growth as untreated, 0 = no growth, -100 = all killed)
Details in all cases: 10 µM unless noted

About 83,000 compounds went through this panel and 20% of them were active in at least one assay; those are over-represented in the sample as a whole.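 Assay: single dose, 48 h. Readout: percent growth (0 = no net growth; negative = cell death). Active: <10.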 A number with no mark means an inactive call. Active and inactive are the calls of the source.

Turning to `O=P(O)(O)OCC1OC(n2cnc3c(NCc4ccccc4)ncnc32)C(O)C1O` (stereo not drawn), the growth is 17.8% in the assay with NCI-H23 lung; 21.1% with NCI-H226 lung; 33.6% with NCI-H322M lung; 94.3% in the assay with NCI-H460 lung; 22.3% in the assay on HOP-92 NSCLC; 0.67% (active) in the assay on NCI-H522 lung. The growth is 55.1% in the assay on A549/ATCC NSCLC; 21.3% with 786-0 renal; 11.2% in the assay with COLO 205 colon; -50.3% (active) with DU-145 prostate; 60.8% in the assay on K-562 leukemia; 80.9% in the assay on MALME-3M melanoma. Besides, the growth in the assay on MDA-MB-231 breast is 10.6%; in the assay with RXF 393 renal, -0.932% (active); in the assay on SF-268 CNS, 36.3%; with SF-295 CNS it was 52.4%; with SF-539 CNS, 6.39% (active); in the assay with UACC-257 melanoma it was 115%. The growth with M14 melanoma is 29.4%.

Consider `O=C(N/N=C/c1ccc(Cl)cc1Cl)c1ccc2nc(-c3ccc(Cl)cc3)[nH]c2c1`, for which the growth is -0.367% (active) with NCI-H23 lung; 99.3% in the assay on NCI-H226 lung; 27.7% in the assay on NCI-H322M lung; -33.6% (active) in the assay on NCI-H460 lung; 28.1% in the assay with HOP-92 NSCLC; 63.2% in the assay on NCI-H522 lung. Also, the growth is -26.7% (active) with A549/ATCC NSCLC; -42.1% (active) with 786-0 renal; -23.9% (active) in the assay with COLO 205 colon; 30.5% in the assay with DU-145 prostate; 8.67% (active) in the assay on K-562 leukemia; -58.7% (active) in the assay with MALME-3M melanoma. Further, the growth with MDA-MB-231 breast is 9.48% (active); with RXF 393 renal it was 18.9%; in the assay on SF-268 CNS, 38%; in the assay with SF-295 CNS, -49.3% (active); with SF-539 CNS, 37.1%; in the assay on UACC-257 melanoma, 31.7%. For the same molecule, the growth with M14 melanoma was 19.7%.

Regarding `C=CC(C)(O)CC/C=C(\CO)C(=O)OC1C(C)OC(O[C@](C)(C=C)CC/C=C(\CO)C(=O)O[C@H]2C[C@@]3(C(=O)OC4OC(CO)C(O)C(O)C4OC4OC(C)C(OC5OC(CO)C(O)C5O)C(OC5OC(CO)C(O)C(O)C5O)C4O)C(CC2(C)C)C2=CCC4[C@@]5(C)CC[C@H](OC6OC(COC7OC(C)C(O)C(O)C7OC7OCC(O)C(O)C7O)C(O)C(O)C6NC(C)=O)C(C)(C)C5CC[C@@]4(C)[C@]2(C)C[C@H]3O)C(O)C1O` (stereo partly drawn), the growth is 11.9% in the assay on NCI-H23 lung; 2.06% (active) in the assay with NCI-H226 lung; -78.4% (active) in the assay on NCI-H322M lung; -66.9% (active) in the assay on HOP-62 NSCLC; -58.8% (active) with NCI-H522 lung; -37.5% (active) with A549/ATCC NSCLC. For the same molecule, the growth in the assay with 786-0 renal was -77.5% (active); in the assay on COLO 205 colon it was -69.3% (active); in the assay with DU-145 prostate, -91.2% (active); in the assay on K-562 leukemia, 22.8%; in the assay on MALME-3M melanoma it was -56.2% (active); in the assay on MDA-MB-231 breast it was -29.8% (active). For the same molecule, the growth in the assay with RXF 393 renal is -31.3% (active); in the assay with SF-268 CNS it was -53.4% (active); with SF-295 CNS, -59.4% (active); in the assay on SF-539 CNS it was 6.98% (active); in the assay on UACC-257 melanoma, -53.5% (active); in the assay on M14 melanoma, -34.1% (active).

On to `CC(=O)N/C(=C1/OC(C(O)C(O)C(O)CO)CN1C)[P+](c1ccccc1)(c1ccccc1)c1ccccc1` (stereo not drawn), for which the growth was 106% in the assay on NCI-H23 lung; 97.6% in the assay with NCI-H226 lung; 95.1% in the assay on NCI-H322M lung; 101% in the assay on HOP-92 NSCLC; 93.5% with NCI-H522 lung; 102% in the assay on 786-0 renal. Further, the growth in the assay with COLO 205 colon is 107%; in the assay with DU-145 prostate, 105%; with K-562 leukemia it was 97.6%; in the assay with MALME-3M melanoma, 90.5%; in the assay on MDA-MB-231 breast, 103%; with RXF 393 renal, 97%. Moreover, the growth in the assay with SF-268 CNS was 102%; in the assay with SF-295 CNS it was 100%; with SF-539 CNS, 97.6%; with UACC-257 melanoma, 104%; with M14 melanoma it was 99.7%.

In the case of `Cc1cc2oc(=O)cc(CP(=O)(O)O)c2cc1O`, the growth in the assay on NCI-H23 lung is 100%; in the assay with NCI-H226 lung, 102%; in the assay on NCI-H322M lung it was 91.2%; in the assay on NCI-H460 lung it was 103%; with HOP-92 NSCLC it was 100%; in the assay on NCI-H522 lung, 93.9%. Moreover, the growth in the assay with A549/ATCC NSCLC was 99.9%; with 786-0 renal, 105%; with COLO 205 colon it was 104%; with DU-145 prostate, 103%; in the assay on K-562 leukemia, 107%; in the assay with MALME-3M melanoma, 85.8%. Also, the growth in the assay on MDA-MB-231 breast is 97.4%; in the assay with RXF 393 renal it was 103%; in the assay with SF-268 CNS, 96.6%; with SF-295 CNS it was 100%; in the assay on SF-539 CNS, 96.8%; in the assay on UACC-257 melanoma it was 94.5%. Also, the growth with M14 melanoma is 103%.

With `CC(C)(C)c1cc(C=Nc2cccc(C(F)(F)F)c2)c(O)c(C(C)(C)C)c1`, the growth was 88.5% in the assay on NCI-H23 lung; 95.3% in the assay with NCI-H322M lung; 95.7% with HOP-62 NSCLC; 107% in the assay with NCI-H460 lung; 90.9% in the assay with HOP-92 NSCLC; 73.5% with NCI-H522 lung. Moreover, the growth in the assay on A549/ATCC NSCLC is 84.1%; with 786-0 renal, 107%; in the assay on COLO 205 colon it was 119%; in the assay with DU-145 prostate, 107%; in the assay with K-562 leukemia, 70.2%; with MALME-3M melanoma, 108%. For the same molecule, the growth with MDA-MB-231 breast was 98.3%; with RXF 393 renal, 94.3%; with SF-268 CNS it was 90.1%; in the assay on SF-295 CNS it was 97.4%; with SF-539 CNS, 101%; with UACC-257 melanoma it was 78.7%. Further, the growth in the assay with M14 melanoma was 100%.

For the molecule `CCCCCCCC/C=C\CCCCCCCCOc1ccc(CC(=O)NCC[N+](C)(C)C)cc1`, the growth in the assay on NCI-H23 lung is 67.2%; in the assay with NCI-H322M lung, 85.6%; in the assay on HOP-62 NSCLC it was 24.3%; in the assay with NCI-H460 lung it was 29.9%; with HOP-92 NSCLC it was 62.3%; in the assay on NCI-H522 lung, 50.7%. The growth in the assay on A549/ATCC NSCLC was 74.1%; in the assay on 786-0 renal, 59.6%; with COLO 205 colon, -69.1% (active); in the assay on DU-145 prostate it was 75.6%; in the assay on K-562 leukemia it was 55.1%; with MALME-3M melanoma, 70.2%. For the same molecule, the growth in the assay with MDA-MB-231 breast is 67.4%; with RXF 393 renal it was -21.8% (active); with SF-268 CNS, 68.6%; in the assay on SF-295 CNS it was 77.8%; in the assay on SF-539 CNS, 66.8%; with UACC-257 melanoma it was 79.7%. The growth with M14 melanoma was 63.7%.

In the case of `CC(C)C[C@@H](C(=O)N[C@H](C(=O)OC1CCCC1)c1ccccc1)[C@H](O)C(=O)NO`, the growth in the assay with NCI-H23 lung was 55.6%; in the assay with NCI-H322M lung, 69.2%; in the assay on HOP-62 NSCLC it was 26.9%; in the assay on NCI-H460 lung, 92.4%; in the assay on HOP-92 NSCLC, 65.7%; in the assay on NCI-H522 lung, 41.1%. Also, the growth in the assay on 786-0 renal was 67.8%; with COLO 205 colon it was 78.6%; in the assay on DU-145 prostate, 68.3%; in the assay on K-562 leukemia it was 22.7%; in the assay with MALME-3M melanoma it was 38.3%; in the assay with MDA-MB-231 breast, 9.77% (active). Also, the growth in the assay with RXF 393 renal was 7.55% (active); with SF-268 CNS, 88.9%; with SF-295 CNS, 60.8%; in the assay with SF-539 CNS, 52.2%; in the assay with UACC-257 melanoma, 36%; in the assay with M14 melanoma, 54.5%.
